Screening results (PubChem)
RPL19A TOR yeast: alters RPL19A-GFP fluorescence in TOR pathway yeast screen; S. cerevisiae RPL19A-GFP strain, flow cytometry, 3 h; hits give low values; percent response vs DMSO, % at 10 µM; 330,000 compounds, 0.3% hits; AID 2025;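 active means percent response vs DMSO below 50%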;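 further: median channel GFP fluorescence of the barcoded RPL19A-GFP strain; lower means less RPL19A-GFP as with rapamycin TOR inhibition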
CIT2-GFP yeast: yeast TOR pathway CIT2-GFP modulation; S. cerevisiae CIT2-GFP strain, flow cytometry, 3 h; 100 means same as DMSO wells; GFP response vs DMSO, % at 10 µM; 320,000 compounds, 0.065% hits;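 active means GFP response relative to DMSO above a set limit, near the screen mean plus 3 SD, cut at about 150% in these data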;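 further: ratio of well median GFP fluorescence to mean of DMSO wells on the plate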
AGP1 TOR yeast: modulators of TOR pathway AGP1-GFP in S. cerevisiae | 320,000 compounds, 0.02% hits | S. cerevisiae AGP1-GFP multiplex flow cytometry, 3 h; GFP as percent of DMSO wells | GFP response vs DMSO, % at 10 µM;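 active means GFP response relative to DMSO above a set limit, near screen average plus 3 SD, cut at about 150% in these data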;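 further: median GFP channel fluorescence of the gated AGP1 strain per well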
LAP4 TOR yeast: alters LAP4-GFP fluorescence in TOR pathway yeast screen. S. cerevisiae LAP4-GFP multiplex, flow cytometry GFP, 3 h; median GFP as percent of DMSO wells. AID 2023. GFP response vs DMSO, % at 10 µM. 320,000 compounds, 0.34% hits;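 active means GFP response vs DMSO above a set limit, about the screen mean plus 3 SD, cut at about 150% in these data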
MEP2-GFP yeast: modulators of TOR pathway MEP2-GFP in S. cerevisiae | S. cerevisiae MEP2-GFP strain, flow cytometry GFP, 3 h; 100% = DMSO control level | GFP response vs DMSO, % at 10 µM | 330,000 compounds, 0.51% hits;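 active means GFP response versus DMSO above a set limit, roughly screen mean plus 3 SD, cut at about 180% in these data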;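 further: median GFP fluorescence of the barcode-gated MEP2-GFP cells per well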
LAP4-GFP pick2: second confirmation of modulators of TOR reporter LAP4-GFP in yeast | AID 2621 | S. cerevisiae LAP4-GFP strain, flow cytometry GFP, 3 h | GFP response vs DMSO, % at 10 µM | 590 compounds, 20% hits | shares compounds with LAP4 TOR yeast;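 active means GFP signal as percent of the solvent control above about 150%, meaning raised reporter expression, limit read from the data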
MEP2 cherry2: reconfirmed MEP2-GFP TOR pathway modulator in yeast. shares compounds with LAP4 TOR yeast. S. cerevisiae MEP2-GFP strain, flow cytometry GFP, 3 h. AID 2622. 590 compounds, 10% hits. GFP response vs DMSO, % at 10 µM;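 active means GFP signal above 150% of the solvent control wells, that is a rise of more than half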;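 further: median channel GFP fluorescence of all gated yeast cells per well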
RPL19A GFP CP2: reconfirmed modulator of RPL19A-GFP TOR reporter in yeast; shares compounds with LAP4 TOR yeast; S. cerevisiae RPL19A-GFP strain, flow cytometry GFP, 3 h; hits give low values; 100% means same as DMSO wells; GFP response vs DMSO, % at 10 µM; 590 compounds, 3% hits; AID 2623;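 active means under 65% GFP response relative to DMSO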;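 further: median GFP channel fluorescence per well over the all cells gate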
CIT2 GFP CP2: yeast CIT2-GFP TOR reporter modulation, second cherry pick. shares compounds with LAP4 TOR yeast. S. cerevisiae CIT2-GFP strain, flow cytometry GFP, 3 h; DMSO control wells read 100%. GFP response vs DMSO, % at 10 µM. 590 compounds, 8% hits. AID 2624;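 active means GFP response vs DMSO above about 150%, limit read from the data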;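 further: median green fluorescence per well over all gated yeast cells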
AGP1-GFP pick2: yeast AGP1-GFP TOR reporter modulation, second cherry pick. shares compounds with LAP4 TOR yeast. S. cerevisiae AGP1-GFP strain, flow cytometry GFP, 3 h. percent response vs DMSO, % at 10 µM. 590 tested, under 10 active. AID 2643;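 active means over 150 percent of DMSO response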;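 further: median GFP channel fluorescence over all cells without mother daughter split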
s288c autofluor: yeast s288c autofluorescence artifact, counter-screen; shares compounds with LAP4 TOR yeast; S. cerevisiae s288c, 520 nm autofluorescence, flow cytometry, 3 h; hits give high values; zero means same as solvent-only cells; fluorescence change (kMESF span) at 33 µM; 610 tested, under 10 active; AID 2757;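 active means fluorescence span over the dose series, or activity score, above about 33, limit read from the data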
s288c autofl DR: counter-screen for autofluorescence of TOR hits in yeast s288c; 110 tested, under 10 active; AID 488829; S. cerevisiae s288c parental, compound autofluorescence, flow cytometry, 3 h; shares compounds with LAP4 TOR yeast; fluorescence change (span) at 33 µM;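 active means fluorescence change span, or the activity score built from it, above 25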
TORC1 bypass: compounds blocking wildtype yeast growth but not TORC1 bypass cells; growth rating (0-3) at 30 µM; 120 tested, under 10 active; AID 504456; S. cerevisiae BY4741 spot growth rating, 48-72 h; hits give low values; shares compounds with LAP4 TOR yeast;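 active means growth rating at most 1 for wild type yeast while the TORC1 bypass strain still grows fully, rated 3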
Hits are given with their value; i = inactive; nt = no result given. Most compounds without a hit are left out; they make up all but 0.89% or so of the library.

SMILES	RPL19A TOR yeast	CIT2-GFP yeast	AGP1 TOR yeast	LAP4 TOR yeast	MEP2-GFP yeast	LAP4-GFP pick2	MEP2 cherry2	RPL19A GFP CP2	CIT2 GFP CP2	AGP1-GFP pick2	s288c autofluor	others
O=C1C=C(O)c2cccc(O)c2C1=O	i	i	i	i	i	nt	nt	nt	nt	nt	nt
CC(=O)NN1C(=O)/C(=C/c2ccc(Br)o2)SC1=S	i	i	i	i	187	nt	nt	nt	nt	nt	i
Cc1ccc(C(=O)NNC(=S)NC(=O)COc2ccccc2)cc1	i	i	i	275.1	i	nt	nt	nt	nt	nt	i	s288c autofl DR=i;TORC1 bypass=i
CCN(C(=O)Cn1c(=O)oc2cc(S(=O)(=O)N3CCCC3)ccc21)c1ccc(OC)cc1	i	i	i	i	503.8	i	i	i	i	i	nt
CCCn1cc(S(=O)(=O)CC(=O)Nc2ccc(OC)cc2OC)c2ccccc21	i	i	i	i	i	nt	nt	nt	nt	nt	nt
COc1ccc(CNC(=O)CN(Cc2ccc(F)cc2)C(=O)c2csnn2)cc1	i	i	i	i	i	nt	nt	nt	nt	nt	nt
CCN1CCN(Cc2nnc(-c3ccc(C)cc3)o2)CC1	i	i	i	i	i	nt	nt	nt	nt	nt	nt
O=C1/C(=C/c2ccncc2)SC(=S)N1C1CCCCC1	i	i	i	i	i	nt	nt	nt	nt	nt	nt
CCSc1nnc(NC(=O)c2ccccn2)s1	i	i	i	175	i	nt	nt	nt	nt	nt	i	s288c autofl DR=i;TORC1 bypass=i
COc1ccc(/C=N/NC(=O)C2(O)c3ccccc3-c3ccccc32)cc1	i	i	i	i	i	nt	nt	nt	nt	nt	nt
C=C1CCN([C@@H](C)C(=O)OCc2cccc(C)c2)S(=O)(=O)c2ccccc21	i	i	i	153	i	i	i	i	i	i	nt
CCCCN1CNC(=S)N(c2ccc(C(=O)OCC)cc2)C1	i	i	i	i	i	nt	nt	nt	nt	nt	nt
COCCCNc1nc(N)c([N+](=O)[O-])c(Nc2cc(OC)ccc2OC)n1	i	i	i	i	i	nt	nt	nt	nt	nt	nt
COc1ccccc1NC(=O)C(C)OC(=O)C1COc2ccccc2O1 (configuration not stated)	i	i	i	i	i	nt	nt	nt	nt	nt	nt
CC(C)(C)n1nc(-c2ccc(Cl)cc2)c2c(N)ncnc21	43	i	i	182	i	nt	nt	nt	nt	nt	i	s288c autofl DR=i;TORC1 bypass=i
O=C(/C=C/c1cccs1)NC(=S)NNC(=O)c1ccccc1O	i	i	i	i	i	nt	nt	nt	nt	nt	nt
COc1cc2c(cc1OC)C(C(=O)Nc1ccccn1)C(c1cccnc1)N(C)C2=O (configuration not stated)	i	i	i	i	i	nt	nt	nt	nt	nt	nt
C=CCNC(=O)/C(C#N)=C/c1ccc(OS(=O)(=O)c2ccc(C)cc2)c(OC)c1	i	i	i	185.6	i	i	i	i	i	i	nt
COc1ccc(OC)c2sc(N3CCN(C(=O)c4ccc([N+](=O)[O-])s4)CC3)nc12	i	i	i	160	i	i	i	i	i	i	nt
CCOC(=O)CCS(=O)(=O)c1nc(-c2ccccc2)cc(C(F)(F)F)n1	i	i	i	185.2	i	nt	nt	nt	nt	nt	i	s288c autofl DR=i;TORC1 bypass=i
Cc1cc(SCC(=O)c2cccc([N+](=O)[O-])c2)nc(=O)[nH]1	i	i	i	i	i	nt	nt	nt	nt	nt	nt
O=C(NNC(=S)NC(=O)c1ccco1)c1ccc(F)cc1	i	i	i	217.6	i	nt	nt	nt	nt	nt	i
O=[N+]([O-])c1ccc(O)c2ncccc12	i	i	i	312.6	i	274.6	158.9	i	i	i	i	s288c autofl DR=i;TORC1 bypass=i
O=S(=O)(c1ccc(F)cc1)c1snnc1-c1ccccc1	i	nt	i	i	i	i	i	i	i	i	nt
Cc1nnc(SCc2cccc([N+](=O)[O-])c2)[nH]c1=O	i	i	i	i	i	nt	nt	nt	nt	nt	nt
SMILES	RPL19A TOR yeast	CIT2-GFP yeast	AGP1 TOR yeast	LAP4 TOR yeast	MEP2-GFP yeast	LAP4-GFP pick2	MEP2 cherry2	RPL19A GFP CP2	CIT2 GFP CP2	AGP1-GFP pick2	s288c autofluor	others
COc1ccccc1C(=O)NNC(=S)NC(=O)c1cccs1	i	i	i	186	i	nt	nt	nt	nt	nt	i
O=C(Nc1ccc(Nc2ccccc2)cc1)C(Cl)Cl	i	i	i	i	i	nt	nt	nt	nt	nt	nt
Cc1ccc(NC(=O)C2CCN(S(=O)(=O)c3ccc4c(c3)CCCC(=O)N4)CC2)c(Br)c1	i	i	i	i	i	nt	nt	nt	nt	nt	nt
COc1ccc(C(=O)c2ccccc2)cc1	i	i	i	i	i	nt	nt	nt	nt	nt	nt
C=CCC1(N(C(C)=O)c2ccccc2)CCCCC1	i	i	i	i	i	nt	nt	nt	nt	nt	nt
O=C1N=c2ccccc2=C1c1c(O)n(-c2cccc(F)c2)[nH]c1=O	i	i	i	200	i	i	i	i	i	i	nt
CC(Oc1cccc(Cl)c1)C(=O)Nc1nc(-c2ccccn2)cs1 (configuration not stated)	i	i	i	171	i	nt	nt	nt	nt	nt	i
COc1cccc(/C=C2\C(=O)N(c3cccc(C)c3)C(=O)c3ccccc32)c1	i	i	i	154	i	nt	nt	nt	nt	nt	i
COc1ccc([C@H]2CC(=O)C=C(c3ccc(F)cc3OCc3ccccc3)C2)cc1OC	i	i	i	i	i	nt	nt	nt	nt	nt	nt
CSc1ccccc1NC(=O)CN(C)C(=O)COc1cccc2cccnc12	i	i	i	i	i	nt	nt	nt	nt	nt	nt
COc1ccc2c(c1)c1nnc(SC)nc1n2C	i	i	i	i	i	i	i	53	i	i	i
O=C(CNC(=S)N(Cc1ccccc1)Cc1ccccc1F)NCCc1ccc(Cl)cc1	i	i	i	i	i	i	i	i	i	i	nt
CC(=O)c1cccc(NC(=O)COc2ccccc2)c1	i	i	i	i	i	nt	nt	nt	nt	nt	nt
C=CC[C@@H](CC(=O)OC(C)(C)C)C(=O)OC[C@@H]1CCCN1C(=O)[C@@H](CC=C)CC(=O)N[C@H](CO)Cc1ccccc1	i	i	i	197.9	i	i	i	i	i	i	nt
